From the supplement of paper PMC10849652
Of roughly 7,900 targets only a part is listed; those with a hit were picked by preference. About 0.6% of all pairs of compound and target were hits. A number with no mark means an inactive call.

Legend:
Test in all cases: log2 fold change, soluble protein after heating vs DMSO (PISA); higher = thermal stabilisation; K562 cells, 10 uM, 30 min; active = over 0.2 and 3.5 SD of the protein, either way, in both replicates (recomputed)
[1] = compound: NC(=O)Nc1cc(-c2cccc(F)c2)sc1C(=O)N[C@H]1CCCNC1
Method in brief: (§1)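 K562 cells at 2×10^6 cells/mL were treated for 30 min with 10 μM compound, and aliquots were heated for 3 min over 48°C-58°C before pooling. Extraction used PBS with 0.5% NP-40 at 4°C, and soluble protein was the supernatant after 21,000xg for 90 min, measured by TMTpro 16plex LC-MS/MS with channel sums equalised. Thermal stability values, relative to control samples and from duplicates, are log2 fold changes.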

[2] = compound: NC(=O)c1cnc(N[C@@H]2CCCC[C@@H]2N)nc1Nc1cccc(-n2nccn2)c1
Method in brief: as §1

[3] = compound: NC1(c2ccc(-c3nc4ccn5c(=O)[nH]nc5c4cc3-c3ccccc3)cc2)CCC1
Method in brief: as §1

[4] = compound: NCC(=O)Nc1ccc(-n2nc(C(F)(F)F)cc2-c2ccc3c(ccc4ccccc43)c2)cc1
Method in brief: as §1

entinostat = compound: Nc1ccccc1NC(=O)c1ccc(CNC(=O)OCc2cccnc2)cc1 [entinostat]
Method in brief: as §1

vorinostat = compound: O=C(CCCCCCC(=O)Nc1ccccc1)NO [vorinostat]
Method in brief: as §1

citarinostat = compound: O=C(CCCCCCNC(=O)c1cnc(N(c2ccccc2)c2ccccc2Cl)nc1)NO [citarinostat]
Method in brief: as §1

silmitasertib = compound: O=C(O)c1ccc2c(c1)nc(Nc1cccc(Cl)c1)c1ccncc12 [silmitasertib]
Method in brief: as §1

[5] = compound: O=C1NC(=O)C(c2cnc3ccccn23)=C1c1cn2c3c(cc(F)cc13)CN(C(=O)N1CCCCC1)CC2
Method in brief: as §1

[6] = compound: c1cc(OCCN2CCCCC2)cc(-c2n[nH]c3ccc(-c4nnc[nH]4)cc23)c1
Method in brief: as §1

entospletinib = compound: c1cn2cc(-c3ccc4cn[nH]c4c3)nc(Nc3ccc(N4CCOCC4)cc3)c2n1 [entospletinib]
Method in brief: as §1

UniProt P54136, sequence (P54136 whole entry, looked up): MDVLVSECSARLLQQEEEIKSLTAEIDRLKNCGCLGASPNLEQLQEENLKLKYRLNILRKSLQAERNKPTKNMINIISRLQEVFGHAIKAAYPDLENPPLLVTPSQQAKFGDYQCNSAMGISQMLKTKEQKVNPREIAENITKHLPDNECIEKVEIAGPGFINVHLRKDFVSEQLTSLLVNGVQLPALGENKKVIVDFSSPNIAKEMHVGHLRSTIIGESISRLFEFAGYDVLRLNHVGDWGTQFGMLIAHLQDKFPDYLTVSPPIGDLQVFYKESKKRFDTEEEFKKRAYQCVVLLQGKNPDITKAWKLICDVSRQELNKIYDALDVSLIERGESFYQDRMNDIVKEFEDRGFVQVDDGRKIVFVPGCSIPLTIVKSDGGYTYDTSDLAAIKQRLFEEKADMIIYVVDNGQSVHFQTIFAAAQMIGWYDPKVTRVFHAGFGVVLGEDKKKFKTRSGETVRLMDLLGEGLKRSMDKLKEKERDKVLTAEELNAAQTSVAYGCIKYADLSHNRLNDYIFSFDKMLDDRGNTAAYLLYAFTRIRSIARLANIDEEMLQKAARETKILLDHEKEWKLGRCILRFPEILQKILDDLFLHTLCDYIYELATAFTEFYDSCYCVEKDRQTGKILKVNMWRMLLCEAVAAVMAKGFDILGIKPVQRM
UniProt Q8N0T1, sequence (Q8N0T1 whole entry, looked up): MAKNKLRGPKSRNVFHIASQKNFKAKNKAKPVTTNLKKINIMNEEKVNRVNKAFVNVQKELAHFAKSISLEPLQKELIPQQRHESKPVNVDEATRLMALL
UniProt Q7L4I2, sequence (Q7L4I2 whole entry, looked up): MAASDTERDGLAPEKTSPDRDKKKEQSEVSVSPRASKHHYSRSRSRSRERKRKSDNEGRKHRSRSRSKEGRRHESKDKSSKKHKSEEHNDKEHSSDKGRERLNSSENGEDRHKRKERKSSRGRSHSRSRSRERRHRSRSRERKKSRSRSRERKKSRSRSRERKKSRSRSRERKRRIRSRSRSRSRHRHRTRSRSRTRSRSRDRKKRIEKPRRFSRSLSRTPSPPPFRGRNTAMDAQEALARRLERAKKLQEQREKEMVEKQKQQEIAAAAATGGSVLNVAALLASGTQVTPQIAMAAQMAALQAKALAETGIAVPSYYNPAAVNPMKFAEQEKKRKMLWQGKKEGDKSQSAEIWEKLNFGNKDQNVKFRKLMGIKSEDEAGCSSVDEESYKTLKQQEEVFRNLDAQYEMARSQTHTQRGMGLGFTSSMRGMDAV
UniProt Q9BUV8, sequence (Q9BUV8 whole entry, looked up): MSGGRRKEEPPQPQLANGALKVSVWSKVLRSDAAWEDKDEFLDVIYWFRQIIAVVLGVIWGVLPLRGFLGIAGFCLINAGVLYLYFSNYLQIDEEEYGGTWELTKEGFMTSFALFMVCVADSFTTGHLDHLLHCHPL
UniProt Q5JTH9, sequence (Q5JTH9 whole entry, looked up): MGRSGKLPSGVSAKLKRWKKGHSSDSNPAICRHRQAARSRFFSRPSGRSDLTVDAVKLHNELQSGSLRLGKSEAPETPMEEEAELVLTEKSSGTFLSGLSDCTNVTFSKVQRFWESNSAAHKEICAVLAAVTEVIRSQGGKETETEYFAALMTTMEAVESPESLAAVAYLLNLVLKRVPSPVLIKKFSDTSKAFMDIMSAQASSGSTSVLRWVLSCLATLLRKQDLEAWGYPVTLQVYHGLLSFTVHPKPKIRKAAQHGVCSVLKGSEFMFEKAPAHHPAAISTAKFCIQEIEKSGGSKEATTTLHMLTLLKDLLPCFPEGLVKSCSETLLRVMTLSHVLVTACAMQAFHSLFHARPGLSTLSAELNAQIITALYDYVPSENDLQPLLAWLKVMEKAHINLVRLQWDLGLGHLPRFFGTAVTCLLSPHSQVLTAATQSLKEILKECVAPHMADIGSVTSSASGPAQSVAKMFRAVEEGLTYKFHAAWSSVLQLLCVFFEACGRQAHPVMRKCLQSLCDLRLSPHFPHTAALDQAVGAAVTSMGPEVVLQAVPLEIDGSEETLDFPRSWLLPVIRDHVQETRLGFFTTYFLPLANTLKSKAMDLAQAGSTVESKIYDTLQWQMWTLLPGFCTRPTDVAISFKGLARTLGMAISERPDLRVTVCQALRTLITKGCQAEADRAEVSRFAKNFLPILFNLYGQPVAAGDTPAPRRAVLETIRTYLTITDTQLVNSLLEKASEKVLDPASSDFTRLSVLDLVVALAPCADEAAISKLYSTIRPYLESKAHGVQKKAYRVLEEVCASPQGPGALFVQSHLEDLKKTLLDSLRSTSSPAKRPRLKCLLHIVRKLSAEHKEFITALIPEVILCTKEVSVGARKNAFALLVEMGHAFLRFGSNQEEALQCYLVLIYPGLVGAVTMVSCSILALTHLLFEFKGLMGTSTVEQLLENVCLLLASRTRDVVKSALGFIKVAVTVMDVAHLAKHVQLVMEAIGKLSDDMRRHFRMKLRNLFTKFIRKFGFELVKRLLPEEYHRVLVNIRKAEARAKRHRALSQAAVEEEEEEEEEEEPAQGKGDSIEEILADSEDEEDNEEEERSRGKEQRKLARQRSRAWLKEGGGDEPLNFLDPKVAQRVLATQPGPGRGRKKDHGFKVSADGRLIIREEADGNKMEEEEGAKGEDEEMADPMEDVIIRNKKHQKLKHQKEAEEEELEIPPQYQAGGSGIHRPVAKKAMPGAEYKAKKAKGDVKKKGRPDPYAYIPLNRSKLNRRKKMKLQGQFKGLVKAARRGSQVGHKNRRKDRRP
UniProt Q9NW64, sequence (Q9NW64 whole entry, looked up): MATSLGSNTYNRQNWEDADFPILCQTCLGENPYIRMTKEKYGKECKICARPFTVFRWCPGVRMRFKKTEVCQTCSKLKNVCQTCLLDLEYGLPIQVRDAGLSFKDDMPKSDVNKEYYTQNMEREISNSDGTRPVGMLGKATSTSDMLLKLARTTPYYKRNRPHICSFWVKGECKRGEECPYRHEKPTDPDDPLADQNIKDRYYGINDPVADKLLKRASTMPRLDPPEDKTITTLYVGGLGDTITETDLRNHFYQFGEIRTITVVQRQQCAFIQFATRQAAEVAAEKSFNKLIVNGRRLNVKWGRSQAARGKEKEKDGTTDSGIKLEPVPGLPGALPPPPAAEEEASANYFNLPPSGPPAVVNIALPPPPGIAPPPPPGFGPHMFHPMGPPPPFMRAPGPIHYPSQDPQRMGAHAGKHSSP
UniProt Q9NSI8, sequence (Q9NSI8 whole entry, looked up): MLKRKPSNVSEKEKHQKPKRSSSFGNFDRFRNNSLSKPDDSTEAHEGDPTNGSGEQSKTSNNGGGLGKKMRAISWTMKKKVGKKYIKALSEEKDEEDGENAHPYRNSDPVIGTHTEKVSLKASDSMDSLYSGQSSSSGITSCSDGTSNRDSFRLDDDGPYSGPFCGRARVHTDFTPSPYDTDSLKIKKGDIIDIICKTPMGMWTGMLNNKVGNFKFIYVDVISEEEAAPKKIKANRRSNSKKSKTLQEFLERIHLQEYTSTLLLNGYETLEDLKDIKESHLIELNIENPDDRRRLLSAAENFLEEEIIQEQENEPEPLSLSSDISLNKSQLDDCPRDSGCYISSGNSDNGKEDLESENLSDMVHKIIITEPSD
UniProt Q8NBX0, sequence (Q8NBX0 whole entry, looked up): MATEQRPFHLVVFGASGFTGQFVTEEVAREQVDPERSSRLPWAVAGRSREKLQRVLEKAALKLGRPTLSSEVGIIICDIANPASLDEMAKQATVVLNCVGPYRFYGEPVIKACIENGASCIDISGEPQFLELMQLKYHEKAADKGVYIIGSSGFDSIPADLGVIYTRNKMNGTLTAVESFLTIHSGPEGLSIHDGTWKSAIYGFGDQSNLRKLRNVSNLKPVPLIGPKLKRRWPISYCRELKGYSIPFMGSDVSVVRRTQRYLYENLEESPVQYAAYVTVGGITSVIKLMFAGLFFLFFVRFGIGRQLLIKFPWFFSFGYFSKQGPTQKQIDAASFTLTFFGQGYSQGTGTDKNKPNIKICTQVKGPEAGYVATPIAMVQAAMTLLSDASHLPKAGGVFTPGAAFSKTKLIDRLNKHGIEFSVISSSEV
UniProt Q04864, sequence (Q04864 whole entry, looked up): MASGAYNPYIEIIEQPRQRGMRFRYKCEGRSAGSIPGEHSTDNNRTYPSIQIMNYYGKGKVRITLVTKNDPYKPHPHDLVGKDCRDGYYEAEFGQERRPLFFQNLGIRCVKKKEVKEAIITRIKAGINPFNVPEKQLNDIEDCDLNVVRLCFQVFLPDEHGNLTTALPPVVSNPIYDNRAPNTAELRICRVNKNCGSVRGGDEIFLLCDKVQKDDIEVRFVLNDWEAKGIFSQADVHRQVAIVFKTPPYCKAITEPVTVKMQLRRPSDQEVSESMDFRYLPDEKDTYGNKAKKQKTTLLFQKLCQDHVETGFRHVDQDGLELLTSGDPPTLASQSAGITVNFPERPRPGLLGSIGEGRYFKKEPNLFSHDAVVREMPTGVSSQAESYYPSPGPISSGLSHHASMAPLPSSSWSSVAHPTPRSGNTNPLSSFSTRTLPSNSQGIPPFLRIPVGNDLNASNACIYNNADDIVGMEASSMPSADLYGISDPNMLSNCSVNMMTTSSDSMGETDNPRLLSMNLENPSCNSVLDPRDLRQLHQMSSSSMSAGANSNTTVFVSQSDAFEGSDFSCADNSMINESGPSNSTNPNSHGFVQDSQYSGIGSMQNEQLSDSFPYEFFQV
UniProt Q8IXJ6, sequence (Q8IXJ6 whole entry, looked up): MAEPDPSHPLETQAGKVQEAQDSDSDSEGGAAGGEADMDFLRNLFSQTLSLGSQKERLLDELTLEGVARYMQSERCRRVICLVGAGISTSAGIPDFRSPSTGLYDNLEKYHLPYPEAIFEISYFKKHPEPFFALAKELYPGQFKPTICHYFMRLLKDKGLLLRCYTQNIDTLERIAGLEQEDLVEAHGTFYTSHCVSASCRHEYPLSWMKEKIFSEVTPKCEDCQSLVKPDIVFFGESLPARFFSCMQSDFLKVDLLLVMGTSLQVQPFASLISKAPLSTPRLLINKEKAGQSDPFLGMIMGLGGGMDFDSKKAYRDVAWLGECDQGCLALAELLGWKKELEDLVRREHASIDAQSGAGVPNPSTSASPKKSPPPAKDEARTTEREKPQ
UniProt Q9BWJ5, sequence (Q9BWJ5 whole entry, looked up): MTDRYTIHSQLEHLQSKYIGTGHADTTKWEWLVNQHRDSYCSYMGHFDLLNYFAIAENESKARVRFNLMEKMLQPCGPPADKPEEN

Target	log2 fold change [1]	log2 fold change [2]	log2 fold change [3]	log2 fold change [4]	log2 fold change (entinostat)	log2 fold change (vorinostat)	log2 fold change (citarinostat)	log2 fold change (silmitasertib)	log2 fold change [5]	log2 fold change [6]	log2 fold change (entospletinib)
REL (UniProt Q04864)	-0.053	-0.131	-0.108	0.028	-0.007	-0.122	0.053	0.053	-0.054	-0.09	0.054
RHOA (UniProt P61586)	-0.01	0.036	0.204	0.123	-0.019	-0.16	-0.047	-0.136	-0.057	0.104	0.054
RNF220 (UniProt Q5VTB9)	0.01	-0.019	-0.002	-0.06	-0.037	0.052	0.043	0.025	-0.075	-0.038	-0.021
SAMSN1 isoform 3 (UniProt Q9NSI8)	-0.06	-0.067	-0.067	-0.028	0.099	0.009	0.06	0.063	-0.073	-0.025	-0.058
RCC1 isoform 2 (UniProt P18754)	-0.084	-0.174	-0.18	-0.066	0.132	0.094	0.026	-0.056	-0.132	-0.024	-0.022
RPS16 (UniProt P62249)	0.086	0.08	0.182	0.043	-0.043	0.017	-0.044	-0.097	0.093	-0.119	0.074
RRP12 (UniProt Q5JTH9)	0.062	0.188	0.089	0.051	0.081	0.072	-0.064	0.121	0.119	0.216	-0.132
RAP2C (UniProt Q9Y3L5)	0.072	0.299 (active)	0.133	0.118	-0.045	0.051	0.056	-0.04	-0.008	-0.061	0.017
SCAF8 isoform 2 (UniProt Q9UPN6)	-0.062	-0.028	-0.086	-0.044	0.053	0.166	0.058	-0.003	-0.098	-0.093	-0.042
RPS19 (UniProt P39019)	-0.008	0.075	0.186	0.079	-0.06	-0.007	-0.059	-0.014	0.051	-0.107	0.057
SF3B5 (UniProt Q9BWJ5)	0.081	0.043	-0.034	0.038	0.116	-0.004	-0.016	0.016	-0.127	0	0.021
RIC8A isoform 3 (UniProt Q9NPQ8)	-0.035	-0.154	-0.126	-0.088	0.192	0.058	0.12	-0.005	0.084	-0.096	0.095
RBIS (UniProt Q8N0T1)	-0.021	-0.029	0.02	0.02	0.019	0.014	0.092	-0.009	-0.002	-0.078	-0.031
SHCBP1 (UniProt Q8NEM2)	0.01	-0.017	-0.107	-0.08	-0.063	0.039	0.136	0.025	-0.087	-0.091	0.039
SCCPDH (UniProt Q8NBX0)	-0.113	-0.056	0.045	-0.024	-0.071	0.062	0.199	-0.004	0.123	0.33	0.076
RSRC2 (UniProt Q7L4I2)	-0.05	0.111	-0.001	-0.019	-0.01	-0.029	0.038	-0.13	0.023	-0.034	0.019
RCOR3 isoform 3 (UniProt Q9P2K3)	0.019	-0.067	-0.129	-0.177	0.1	0.127	0.115	-0.043		-0.075	-0.088
RARS (UniProt P54136)	0.098	-0.076	0.032	-0.01	0.041	0.115	0.028	0.107	0.325	-0.135	0.165
RAB5IF isoform 5 (UniProt Q9BUV8)	0.008	0.103	0.003	-0.107	0.007	-0.019	0.225	-0.032	0.168	0.047	-0.086
RAD50, A0A494C0Y7	-0.032	-0.159	-0.28	-0.175	-0.103	-0.086	0.095	0.103		-0.279	-0.108
SLC12A9 (UniProt Q9BXP2)	0.05	-0.142	-0.313 (active)	-0.03	0.021	0.027	0.035	0.017	-0.081	-0.062	-0.021
ROR2 (UniProt Q01974)	-0.007	-0.01	-0.03	-0.04	0.004	0.003	0.078	-0.027	0.012	-0.151	-0.025
RPS27A (UniProt P62979)	0.024	0.16	0.286	0.177	-0.047	-0.007	-0.211	0.05	0.064	-0.06	0.222
RUFY3 isoform 3 (UniProt Q7L099)	-0.032	-0.022	-0.05	-0.014	0.143	0.071	0.089	0.1		0.013	-0.046
RBM22 (UniProt Q9NW64)	-0.027	-0.004	0.032	-0.049	-0.008	-0.009	-0.038	0.119	-0.063	-0.043	-0.015
RAD51 (UniProt Q06609)	0.051	-0.019	-0.057	0.031	0.001	0.047	0.018	-0.003	-0.014	-0.012	-0.127
SIRT2 (UniProt Q8IXJ6)	-0.048	0.023	-0.07	-0.066	-0.02	-0.039	-0.022	-0.035	-0.035	0.033	-0.047
